Experimental findings from the supplement of paper PMC12067093, “Discovery and optimisation of a covalent ligand for TRIM25 and its application to targeted protein ubiquitination” (Chemical Science, 2025) are described below.

Of roughly 21,000 targets only a part is listed; those with the largest changes were picked by preference.

Compound in this experiment: Cc1cc(ccc1-c1ccccc1)C(=O)N1CCCN(CC1)C(=O)CCl [compound 10]
The experiment can be described thus: probe-labelled cysteine peptide fold change vs DMSO (competition) (log2 fold change); higher = less target engagement (more negative = stronger competition). The conditions noted are these: THP-1, incubation time: 4 h.
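Note: competitive profiling in live THP-1 cells: cysteine peptides tagged with an iodoacetamide desthiobiotin (IA-DTB) probe, intensity after compound treatment relative to DMSO-treated cells.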

Chain of UniProt O94759 (O94759 whole entry, looked up): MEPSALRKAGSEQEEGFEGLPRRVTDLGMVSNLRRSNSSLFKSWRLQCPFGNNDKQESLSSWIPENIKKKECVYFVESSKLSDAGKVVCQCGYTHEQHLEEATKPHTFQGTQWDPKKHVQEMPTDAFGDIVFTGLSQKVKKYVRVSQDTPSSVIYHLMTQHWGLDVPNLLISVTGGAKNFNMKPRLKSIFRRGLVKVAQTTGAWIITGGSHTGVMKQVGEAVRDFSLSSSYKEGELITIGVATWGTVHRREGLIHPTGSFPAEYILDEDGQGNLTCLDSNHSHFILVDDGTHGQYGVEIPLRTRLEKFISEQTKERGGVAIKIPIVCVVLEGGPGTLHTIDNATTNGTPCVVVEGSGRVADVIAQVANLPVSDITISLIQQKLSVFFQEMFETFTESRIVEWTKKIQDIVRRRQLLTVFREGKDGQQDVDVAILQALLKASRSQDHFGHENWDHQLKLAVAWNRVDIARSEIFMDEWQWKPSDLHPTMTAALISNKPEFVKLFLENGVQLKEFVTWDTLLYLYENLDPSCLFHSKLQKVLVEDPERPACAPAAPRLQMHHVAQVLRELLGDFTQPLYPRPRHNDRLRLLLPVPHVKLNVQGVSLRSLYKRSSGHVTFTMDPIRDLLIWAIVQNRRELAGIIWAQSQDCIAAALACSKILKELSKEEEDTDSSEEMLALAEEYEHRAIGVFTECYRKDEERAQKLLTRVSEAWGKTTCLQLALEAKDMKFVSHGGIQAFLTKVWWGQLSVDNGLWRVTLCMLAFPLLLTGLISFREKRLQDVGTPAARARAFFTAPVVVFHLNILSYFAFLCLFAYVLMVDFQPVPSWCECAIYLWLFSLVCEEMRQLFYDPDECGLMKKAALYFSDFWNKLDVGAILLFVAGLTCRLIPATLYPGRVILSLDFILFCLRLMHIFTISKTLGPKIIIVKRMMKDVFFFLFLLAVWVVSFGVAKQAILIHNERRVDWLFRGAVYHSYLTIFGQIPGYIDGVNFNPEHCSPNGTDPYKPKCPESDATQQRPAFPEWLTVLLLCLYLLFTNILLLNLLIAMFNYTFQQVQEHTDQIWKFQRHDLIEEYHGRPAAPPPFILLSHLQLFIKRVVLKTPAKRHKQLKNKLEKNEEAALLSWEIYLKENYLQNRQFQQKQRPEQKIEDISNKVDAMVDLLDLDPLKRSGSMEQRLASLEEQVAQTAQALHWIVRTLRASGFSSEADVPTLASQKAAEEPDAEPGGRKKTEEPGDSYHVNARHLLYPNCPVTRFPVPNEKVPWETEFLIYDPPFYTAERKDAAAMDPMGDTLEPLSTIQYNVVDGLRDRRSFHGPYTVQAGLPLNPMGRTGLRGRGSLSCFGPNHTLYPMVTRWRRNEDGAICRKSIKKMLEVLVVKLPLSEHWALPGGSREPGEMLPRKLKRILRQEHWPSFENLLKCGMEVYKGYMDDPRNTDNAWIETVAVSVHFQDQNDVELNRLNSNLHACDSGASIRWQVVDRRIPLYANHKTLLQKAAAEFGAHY
Chain of UniProt P08670 (P08670 whole entry, looked up): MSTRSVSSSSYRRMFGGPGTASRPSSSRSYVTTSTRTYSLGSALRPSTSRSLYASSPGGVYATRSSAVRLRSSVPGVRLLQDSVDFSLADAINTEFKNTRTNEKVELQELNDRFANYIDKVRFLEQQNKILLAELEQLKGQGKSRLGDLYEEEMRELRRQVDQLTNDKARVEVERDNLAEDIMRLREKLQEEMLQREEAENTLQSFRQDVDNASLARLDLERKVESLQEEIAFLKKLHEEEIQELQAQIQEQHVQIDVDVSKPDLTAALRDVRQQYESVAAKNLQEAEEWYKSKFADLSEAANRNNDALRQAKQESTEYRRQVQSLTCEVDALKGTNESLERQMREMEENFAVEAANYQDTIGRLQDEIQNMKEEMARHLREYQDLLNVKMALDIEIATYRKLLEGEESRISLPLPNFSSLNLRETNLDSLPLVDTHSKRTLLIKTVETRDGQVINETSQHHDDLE
Chain of UniProt Q9NPD8 (Q9NPD8 whole entry, looked up): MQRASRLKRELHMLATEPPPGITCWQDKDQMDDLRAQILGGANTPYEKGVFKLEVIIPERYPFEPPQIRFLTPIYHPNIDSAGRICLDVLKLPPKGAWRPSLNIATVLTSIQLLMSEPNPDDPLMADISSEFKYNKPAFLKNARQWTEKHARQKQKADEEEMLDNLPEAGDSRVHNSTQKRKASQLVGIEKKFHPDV
Chain of UniProt Q8TD43 (Q8TD43 whole entry): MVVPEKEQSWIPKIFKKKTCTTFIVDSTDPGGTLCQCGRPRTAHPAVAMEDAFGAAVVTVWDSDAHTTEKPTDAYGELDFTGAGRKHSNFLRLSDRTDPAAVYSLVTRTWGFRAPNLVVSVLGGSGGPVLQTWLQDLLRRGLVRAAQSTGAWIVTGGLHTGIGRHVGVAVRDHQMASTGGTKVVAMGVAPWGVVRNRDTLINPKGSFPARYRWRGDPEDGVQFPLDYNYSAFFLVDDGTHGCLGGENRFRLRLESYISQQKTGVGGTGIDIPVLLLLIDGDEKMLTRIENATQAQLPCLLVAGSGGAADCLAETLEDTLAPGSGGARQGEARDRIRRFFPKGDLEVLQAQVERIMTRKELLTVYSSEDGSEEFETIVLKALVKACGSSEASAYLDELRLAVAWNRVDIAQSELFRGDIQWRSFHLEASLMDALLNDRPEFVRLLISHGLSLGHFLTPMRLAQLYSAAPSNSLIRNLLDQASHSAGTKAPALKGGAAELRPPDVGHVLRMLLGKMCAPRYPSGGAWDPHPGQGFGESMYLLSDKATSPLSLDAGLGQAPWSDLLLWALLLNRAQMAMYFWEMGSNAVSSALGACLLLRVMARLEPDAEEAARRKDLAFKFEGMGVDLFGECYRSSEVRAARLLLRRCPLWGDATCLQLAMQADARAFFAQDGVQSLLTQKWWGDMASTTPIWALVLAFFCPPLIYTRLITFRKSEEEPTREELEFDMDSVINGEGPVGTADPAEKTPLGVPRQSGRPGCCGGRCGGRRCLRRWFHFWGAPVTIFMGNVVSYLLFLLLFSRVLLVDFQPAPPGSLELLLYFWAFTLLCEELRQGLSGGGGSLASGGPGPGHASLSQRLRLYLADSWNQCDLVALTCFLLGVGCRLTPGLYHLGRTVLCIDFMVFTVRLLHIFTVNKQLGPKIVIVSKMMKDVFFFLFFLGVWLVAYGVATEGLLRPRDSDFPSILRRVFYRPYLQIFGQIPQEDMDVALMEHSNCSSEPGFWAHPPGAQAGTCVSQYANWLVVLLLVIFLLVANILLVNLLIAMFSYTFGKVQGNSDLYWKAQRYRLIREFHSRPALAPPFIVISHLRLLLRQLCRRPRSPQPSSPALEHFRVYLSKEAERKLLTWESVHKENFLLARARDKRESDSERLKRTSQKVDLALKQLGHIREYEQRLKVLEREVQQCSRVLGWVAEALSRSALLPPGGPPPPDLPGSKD
Chain of UniProt Q7Z392 (Q7Z392 whole entry, looked up): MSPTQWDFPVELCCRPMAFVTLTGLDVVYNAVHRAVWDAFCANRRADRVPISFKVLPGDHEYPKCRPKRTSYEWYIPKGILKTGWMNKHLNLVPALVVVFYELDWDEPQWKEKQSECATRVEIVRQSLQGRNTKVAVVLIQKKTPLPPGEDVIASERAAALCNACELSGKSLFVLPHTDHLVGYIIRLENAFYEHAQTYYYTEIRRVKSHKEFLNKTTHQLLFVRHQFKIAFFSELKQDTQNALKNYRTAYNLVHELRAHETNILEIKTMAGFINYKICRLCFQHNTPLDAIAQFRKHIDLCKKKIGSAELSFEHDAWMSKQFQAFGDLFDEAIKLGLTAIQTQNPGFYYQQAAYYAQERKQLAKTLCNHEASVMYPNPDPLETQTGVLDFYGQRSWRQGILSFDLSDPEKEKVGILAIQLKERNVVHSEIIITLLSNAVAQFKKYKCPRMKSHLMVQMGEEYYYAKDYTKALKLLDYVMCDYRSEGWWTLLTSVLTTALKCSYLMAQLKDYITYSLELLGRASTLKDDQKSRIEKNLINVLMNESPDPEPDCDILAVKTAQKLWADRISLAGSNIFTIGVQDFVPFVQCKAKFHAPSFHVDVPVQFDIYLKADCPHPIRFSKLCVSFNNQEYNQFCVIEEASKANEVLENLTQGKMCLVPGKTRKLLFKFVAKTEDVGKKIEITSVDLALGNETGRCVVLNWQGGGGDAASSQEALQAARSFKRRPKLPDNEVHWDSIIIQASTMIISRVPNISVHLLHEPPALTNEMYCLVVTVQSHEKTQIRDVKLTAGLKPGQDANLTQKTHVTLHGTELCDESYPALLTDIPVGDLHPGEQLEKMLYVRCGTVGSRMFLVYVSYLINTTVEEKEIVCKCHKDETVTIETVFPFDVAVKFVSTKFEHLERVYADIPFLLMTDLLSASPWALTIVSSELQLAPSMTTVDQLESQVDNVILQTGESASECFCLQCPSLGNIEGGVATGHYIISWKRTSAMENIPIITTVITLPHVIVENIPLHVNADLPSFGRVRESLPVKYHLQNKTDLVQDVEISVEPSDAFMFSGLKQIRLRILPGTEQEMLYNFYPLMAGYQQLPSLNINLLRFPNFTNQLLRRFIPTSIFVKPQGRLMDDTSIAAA
Chain of UniProt Q15654 (Q15654 whole entry, looked up): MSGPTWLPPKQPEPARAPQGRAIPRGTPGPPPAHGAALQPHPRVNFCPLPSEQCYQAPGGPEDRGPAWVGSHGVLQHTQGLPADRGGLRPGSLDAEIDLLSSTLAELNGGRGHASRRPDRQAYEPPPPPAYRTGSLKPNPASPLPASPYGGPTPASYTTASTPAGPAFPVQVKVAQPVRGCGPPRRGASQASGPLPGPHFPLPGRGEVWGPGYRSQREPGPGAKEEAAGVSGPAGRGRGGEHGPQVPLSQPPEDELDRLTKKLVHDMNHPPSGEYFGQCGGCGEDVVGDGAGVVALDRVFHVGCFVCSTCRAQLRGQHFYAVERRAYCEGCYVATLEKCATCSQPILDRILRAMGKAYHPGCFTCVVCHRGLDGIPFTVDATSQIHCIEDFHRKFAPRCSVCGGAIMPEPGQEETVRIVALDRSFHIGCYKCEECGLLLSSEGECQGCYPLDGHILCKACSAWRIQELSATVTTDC

As to “UBR4_Q5T4S7_2619_QLEGDCCSFITQLVNHFWK (UniProt Q5T4S7)”, the “probe-labelled cysteine peptide fold change” value is -0.0425 (10 µM) and -0.45 (50 µM).

In the case of “TWSG1_Q9GZX9_185_ISCESMGASK (UniProt Q9GZX9)”, the “probe-labelled cysteine peptide fold change” value reads like this: (10 µM) -0.121; (50 µM) -0.0863.

Regarding “UBR2_Q8IWV8_1360_ILSDEDKPLFGPLPCR (UniProt Q8IWV8)”, the “probe-labelled cysteine peptide fold change” value reads like this: (10 µM) -0.203; (50 µM) -0.412.

With “TSN_Q15631_225_ETAAACVEK (UniProt Q15631)”, the “probe-labelled cysteine peptide fold change” value reads like this: (10 µM) -0.291; (50 µM) -0.282.

Regarding “TTLL12_Q14166_361_PGVLLNQFPCENLLTVK (UniProt Q14166)”, the “probe-labelled cysteine peptide fold change” value was -0.00778 (10 µM) and -0.111 (50 µM).

As for “UQCRC1_P31930_154_AVELLGDIVQNCSLEDSQIEK (UniProt P31930)”, the “probe-labelled cysteine peptide fold change” value (10 µM) was determined as 0.114 and the “probe-labelled cysteine peptide fold change” value (50 µM) came to 0.272.

For “VIM_P08670_328_RQVQSLTCEVDALK (UniProt P08670)”, the “probe-labelled cysteine peptide fold change” value (10 µM) turned out to be 0.00911 and the “probe-labelled cysteine peptide fold change” value (50 µM) was -0.139.

As to “UBR4_Q5T4S7_2222_HTACNEQQR (UniProt Q5T4S7)”, the “probe-labelled cysteine peptide fold change” value was -0.245 (10 µM) and -1.12 (50 µM).

Consider “UBAP2_Q5T6F2_71_NQDECIVALHDCNGDVNK (UniProt Q5T6F2)”, for which the “probe-labelled cysteine peptide fold change” value was 0.0613 (10 µM) and -0.0464 (50 µM).

Turning to “UBE2T_Q9NPD8_24_ELHMLATEPPPGITCWQDK (UniProt Q9NPD8)”, the “probe-labelled cysteine peptide fold change” value (10 µM) was -0.209 and the “probe-labelled cysteine peptide fold change” value (50 µM) is -0.165.

As for “TRIM28_Q13263_717_VLLALFCHEPCR (UniProt Q13263)”, the “probe-labelled cysteine peptide fold change” value (10 µM) is 0.00318 and the “probe-labelled cysteine peptide fold change” value (50 µM) amounted to 0.0176.

For “TRAPPC11_Q7Z392_615_ADCPHPIR (UniProt Q7Z392)”, the “probe-labelled cysteine peptide fold change” value was 0.126 (10 µM) and 0.142 (50 µM).

Consider “TRAPPC9_Q96Q05_317_NCLSPEDIIDK (UniProt Q96Q05)”, for which the “probe-labelled cysteine peptide fold change” value runs as follows: (10 µM) 0.12; (50 µM) 0.213.

Regarding “TXNDC5_Q8NBS9_353_FYAPWCGHCK (UniProt Q8NBS9)”, the “probe-labelled cysteine peptide fold change” value was -0.372 (10 µM) and -1.61 (50 µM).

For “VCPIP1_Q96JH7_219_SQECLIPVHVDGDGHCLVHAVSR (UniProt Q96JH7)”, the “probe-labelled cysteine peptide fold change” value (10 µM) is -2.4 and the “probe-labelled cysteine peptide fold change” value (50 µM) was less than -5.

As for “UROD_P06132_308_TVTLQGNLDPCALYASEEEIGQLVK (UniProt P06132)”, the “probe-labelled cysteine peptide fold change” value is -0.0737 (10 µM) and 0.0622 (50 µM).

For “TRPM7_Q96QT4_1411_FFVSTPSQPSCK (UniProt Q96QT4)”, the “probe-labelled cysteine peptide fold change” value runs as follows: (10 µM) -0.337; (50 µM) -0.544.

“TRRAP_Q9Y4A5_2513_STPIGTSCQGAMLPSITNVINLADSHDR (UniProt Q9Y4A5)”: the “probe-labelled cysteine peptide fold change” value amounted to 0.223 (10 µM) and 0.295 (50 µM).

Consider “TRPM4_Q8TD43_759_QSGRPGCCGGR (UniProt Q8TD43)”, for which the “probe-labelled cysteine peptide fold change” value by setting is: (10 µM) -0.788; (50 µM) -2.09.

For “TRNAU1AP_Q9NX07_157_ALTECQGAVGLGSKPVR (UniProt Q9NX07)”, the “probe-labelled cysteine peptide fold change” value by setting is: (10 µM) -0.212; (50 µM) -0.171.

As for “VAV3_Q9UKW4_187_CPENDIR (UniProt Q9UKW4)”, the “probe-labelled cysteine peptide fold change” value is -0.136 (10 µM) and -0.136 (50 µM).

“UGGT1_Q9NYU2_880_MDFILSHAVYCR (UniProt Q9NYU2)”: the “probe-labelled cysteine peptide fold change” value (10 µM) worked out at 0.117 and the “probe-labelled cysteine peptide fold change” value (50 µM) came to 0.39.

With “TRIM25_Q14258_506_FTYCSQVLGLHCYK (UniProt Q14258)”, the “probe-labelled cysteine peptide fold change” value reads like this: (10 µM) -1.09; (50 µM) -4.87.

Take “TRIP6_Q15654_339+342_CATCSQPILDR (UniProt Q15654)”: the “probe-labelled cysteine peptide fold change” value reads like this: (10 µM) 0.045; (50 µM) -0.28.

On to “VCPIP1_Q96JH7_517_NYSFPLNNLVCSYDSVK (UniProt Q96JH7)”, for which the “probe-labelled cysteine peptide fold change” value (10 µM) worked out at 0.0884 and the “probe-labelled cysteine peptide fold change” value (50 µM) worked out at 0.1.

Regarding “TXNDC5_Q8NBS9_350+353_FYAPWCGHCK (UniProt Q8NBS9)”, the “probe-labelled cysteine peptide fold change” value (10 µM) is -0.375 and the “probe-labelled cysteine peptide fold change” value (50 µM) is -1.05.

Regarding “TRMT2A_Q8IZ69_270_GGTCAVAAPFDTVHIPEATK (UniProt Q8IZ69)”, the “probe-labelled cysteine peptide fold change” value reads like this: (10 µM) -0.0935; (50 µM) -0.357.

As for “USP34_Q70CQ2_1330_KGEGVQLPASCLPPPQK (UniProt Q70CQ2)”, the “probe-labelled cysteine peptide fold change” value (10 µM) is -0.079 and the “probe-labelled cysteine peptide fold change” value (50 µM) was -0.0424.

Take “TTLL12_Q14166_126_ESGLQAAHPNSIFLIDHAWTCR (UniProt Q14166)”: the “probe-labelled cysteine peptide fold change” value by setting is: (10 µM) 0.0995; (50 µM) 0.0514.

On to “UBXN7_O94888_478_KLSHLDYDITLQEAGLCPQETVFVQER (UniProt O94888)”, for which the “probe-labelled cysteine peptide fold change” value was 0.134 (10 µM) and -0.0436 (50 µM).

Take “TTC1_Q99614_178_EMAINDCSK (UniProt Q99614)”: the “probe-labelled cysteine peptide fold change” value was 0.303 (10 µM) and -0.13 (50 µM).

As to “TXNIP_Q9H3M7_170_KVSCMFIPDGR (UniProt Q9H3M7)”, the “probe-labelled cysteine peptide fold change” value (10 µM) was 0.205 and the “probe-labelled cysteine peptide fold change” value (50 µM) was -1.47.

On to “TRIM25_Q14258_119_TCLVCMASFCQEHLQPHFDSPAFQDHPLQPPVR (UniProt Q14258)”, for which the “probe-labelled cysteine peptide fold change” value reads like this: (10 µM) 0.371; (50 µM) 0.313.

For the target “UBR7_Q8N806_99+101_CDCGNSK (UniProt Q8N806)”, the “probe-labelled cysteine peptide fold change” value is -0.364 (10 µM) and -1.41 (50 µM).

Regarding TPX2_Q9ULW0_301_GCTIVK (UniProt Q9ULW0), the “probe-labelled cysteine peptide fold change” value reads like this: (10 µM) 0.583; (50 µM) 0.294.

On to “USP48_Q86UV5_145_DYEPQTICEHLQYLFALLQNSNRR (UniProt Q86UV5)”, for which the “probe-labelled cysteine peptide fold change” value came out at 0.119 (10 µM) and 0.166 (50 µM).

As for “TRPM2_O94759_72_ECVYFVESSK (UniProt O94759)”, the “probe-labelled cysteine peptide fold change” value (10 µM) was -0.0415 and the “probe-labelled cysteine peptide fold change” value (50 µM) is -0.249.

On to “UCHL3_P15374_95_QTISNACGTIGLIHAIANNK (UniProt P15374)”, for which the “probe-labelled cysteine peptide fold change” value is -0.157 (10 µM) and -1.45 (50 µM).
